PubChem BioAssay (NCATS)
Records with an inconclusive call do not appear. Calls of active or inactive are those of the source. Calls follow the shape of the dose curve; as a rule, active = well fitted curve in the direction sought with a large enough effect; inconclusive = small, poorly fitted or top-dose-only effect, or another doubt; inactive = no such curve, though single readings can be large; an effect the other way counts as inactive or inconclusive. Peptide text beside a SMILES is read from it.

Tests used:
[1] = biological target: Cellular tumor antigen p53 (Homo sapiens) (UniProt P04637); experiment: Primary qHTS for small molecule compounds that upregulate eGFP-tagged delta133p53alpha (in N-terminal) cells. (AID 2060322); conditions: NCI-H358 eGFP-delta133p53alpha fluorescence, 24 h; activation: active compounds read high;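 also: cells pre-induced with doxycycline then dosed without doxycycline; series mostly up to about 56 µM; 0% = DMSO vehicle and 100% = reference activator; nearly all actives have a fitted effect of over 75% in size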
Summary of the method: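 NCI-H358 cells pre-induced 24 h with 10 ng/ml doxycycline for eGFP-delta133p53alpha, plated dox-free and exposed 24 h at 37C to titrated compounds. Fixed, Hoechst-stained; gated GFP peak intensity by laser scanning cytometry, normalized to DMSO (0%) and 57.5 uM 5-azacytidine (100%).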

[2] = biological target: Aldehyde dehydrogenase, mitochondrial (Homo sapiens) (UniProt P05091); experiment: qHTS for Inhibitors of the Aldehyde Dehydrogenase Family (ALDH2) Primary screen (AID 2061308);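 also: plate controls were vehicle for no effect and reference inhibitor for full effect; nearly all actives have a fitted effect of over 55% in size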
[3] = biological target: Retinaldehyde dehydrogenase 3 (Homo sapiens) (UniProt P47895); experiment: qHTS for Inhibitors of the Aldehyde Dehydrogenase Family (ALDH1A3) Primary screen (AID 2061315);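 also: plate controls were DMSO vehicle for no effect and reference inhibitor for full effect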

Cellular tumor antigen p53 (Homo sapiens), sequence (P04637 whole entry, looked up): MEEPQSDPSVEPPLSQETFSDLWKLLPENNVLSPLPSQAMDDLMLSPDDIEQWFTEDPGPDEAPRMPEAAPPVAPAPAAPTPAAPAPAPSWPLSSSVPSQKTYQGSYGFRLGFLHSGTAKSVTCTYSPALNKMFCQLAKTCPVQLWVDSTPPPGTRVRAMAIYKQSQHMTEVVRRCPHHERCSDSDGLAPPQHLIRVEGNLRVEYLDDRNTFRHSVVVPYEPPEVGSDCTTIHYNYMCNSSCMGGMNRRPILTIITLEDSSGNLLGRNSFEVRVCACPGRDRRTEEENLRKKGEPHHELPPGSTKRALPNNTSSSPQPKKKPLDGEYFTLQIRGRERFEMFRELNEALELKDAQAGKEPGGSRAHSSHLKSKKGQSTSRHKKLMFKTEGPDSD

CC(=O)NC(Cc1ccccc1)C(=O)NC(C(=O)O)C(C)C (stereo not drawn) (Ac-Phe-Val-OH; configuration not given here)
inactive: activation [1] 0% | Potency [2] | Potency [3]

C/C1=C\CC[C@]2(C)O[C@@H]2[C@H](O)[C@H](C(C)C)[C@H](OC(=O)/C=C/c2ccccc2)C1
inactive: activation [1] 6.25% | Potency [2] | Potency [3]

Cc1nc(C#Cc2ccnc(Cl)c2)c(C)n1-c1ccc(OC(F)(F)F)cc1
inactive: activation [1] -7.16% | Potency [2] | Potency [3]

C[C@@H]1C[C@@H]([C@@H](O)C(C)(C)O)O[C@H]2C[C@@]3(C)C(=C12)C[C@H](O)[C@H]1[C@@]2(C)CCC(=O)C(C)(C)C2CC[C@@]13C (some centres undefined)
inactive: activation [1] -6.87% | Potency [2] | Potency [3]

CC1(C=O)CC[C@]2(C(=O)O[C@@H]3O[C@H](CO)[C@@H](O)[C@H](O)[C@H]3O)CC[C@]3(C)C(=CCC4[C@@]5(C)C[C@H](O)[C@H](O[C@@H]6OC[C@@H](O)[C@H](O)[C@H]6O)[C@@](C)(CO)C5CC[C@]43C)C2C1 (some centres undefined)
inactive: activation [1] 6.87% | Potency [2] | Potency [3]

CCC1CC2C(C)=CC3CCCCC3C2(C)C2(OC(=O)C(C)(O)OC2=O)O1 (centres undefined)
inactive: activation [1] -16% | Potency [2] | Potency [3]

CC(C)(C)c1ccc(C(=O)Nc2cn3cc(-n4ccnc4)ccc3n2)cc1
inactive: activation [1] 1.79% | Potency [2] | Potency [3]

CC1(CO)CC(O)C2(C)CCC3(C)C(=CCC4C5(C=O)CCC(OC6OC(C(=O)O)C(O)C(O)C6OC6OC(C(=O)O)C(O)C(O)C6O)C(C)(C)C5CCC43C)C2C1 (centres undefined)
inactive: activation [1] -10.7% | Potency [2] | Potency [3]
